Screening data deposited in PubChem BioAssay by National Center for Advancing Translational Sciences (NCATS).
Only some compounds are listed: those with a hit (about 10% of all), similar ones and a draw of the others.
Lamin A splicing: qHTS Assay for Modulators of Lamin A Splicing; HeLa LMNA splicing GFP/RFP minigene ratio, 48 h; Potency, µM (titrated, usually from 46.1 µM), for inactives: at the top dose ratio change, negative = inhibition, actives largely listed as inhibitors; actives 0.01% (n = 200,000); AID 1487, 2009; active = well fitted inhibition curve with a large enough effect in the signal ratio, with a control signal flat, not every such curve was filed as active; inconclusive = small, poorly fitted or top-dose-only effect, or effect the other way, or a change in a side signal; the % refers to the signal ratio; also: potency is read from the fitted curve at half-maximal effect
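Read-out is the ratio of GFP to DsRed2 object intensity, acquired by 488 nm laser-scanning cytometry on HeLa lamin A-EGFP minigene reporter cells. Compound incubation 48 hrs at 37 °C in Opti-MEM with 2% FBS; DMSO 0.5% final.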
PNC assembly inh: High Content Assay for Compounds that inhibit the Assembly of the Perinucleolar Compartment; actives 3.1% (n = 140,000); activity change (PNC), negative = inhibition, % at 10 µM; PC3M PTB-GFP, PNC prevalence imaging, 16 h; stronger effect = lower value; AID 2417, 2010;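 active = readout at or below -70, meaning at least 70% loss of cells showing the perinucleolar compartment, a nuclear body marking cancer cells; inconclusive = readout between -30 and a set limit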;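 also: plate controls were DMSO wells for no effect and camptothecin positive control wells for full effect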
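Read-out is percentage of cells bearing a perinucleolar compartment, from automated 20x imaging of fixed, Hoechst-stained PC3M PTB-GFP cells. Cells were seeded 4 h, then exposed 16 h to compound (23 nl of library stock) in duplicate plates.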
HPGD block: qHTS Assay for Inhibitors of HPGD (15-Hydroxyprostaglandin Dehydrogenase). AID 894, 2007. purified HPGD, NADH fluorescence kinetic, PGE2 substrate. Potency, µM, for the others: at the highest dose activity change, negative = inhibition, hits mostly inhibitors. 15-hydroxyprostaglandin dehydrogenase [NAD(+)] (Homo sapiens), P15428. actives 4.3% (n = 150,000); also: potency is read from the fitted curve at half-maximal effect
Target sequence (P15428 whole entry, looked up): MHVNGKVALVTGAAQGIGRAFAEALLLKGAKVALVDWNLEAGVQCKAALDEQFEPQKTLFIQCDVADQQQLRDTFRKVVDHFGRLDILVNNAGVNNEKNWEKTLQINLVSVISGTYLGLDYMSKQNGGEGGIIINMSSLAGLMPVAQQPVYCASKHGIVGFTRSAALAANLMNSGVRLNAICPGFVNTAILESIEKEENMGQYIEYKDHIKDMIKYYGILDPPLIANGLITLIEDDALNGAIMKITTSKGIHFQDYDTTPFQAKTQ
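20 nM HPGD preincubated 15 min at room temperature with compound in 50 mM Tris-HCl pH 8, 0.01% Tween 20. Started with 1 mM NAD+ and 30 uM prostaglandin E2; NADH fluorescence (360/450 nm) read 5 times over 30-s intervals, last minus first.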
12-hLO inh: qHTS Assay for Inhibitors of 12-hLO (12-human lipoxygenase); purified 12-hLO, xylenol orange hydroperoxide absorbance; actives 0.12% (n = 150,000); Polyunsaturated fatty acid lipoxygenase ALOX12 (Homo sapiens), P18054; Potency, µM (highest dose often 57.1 µM), without a hit: at the top dose activity change, negative = inhibition, actives largely listed as inhibitors; active = well fitted inhibition curve with a large enough effect; inconclusive = small, poorly fitted or top-dose-only effect; also: potency is read from the fitted curve at half-maximal effect; nearly all actives have a fitted effect of over 55% in size
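Purified human 12hLO (150 nM), preincubated 15 min with compound, then 40 uM arachidonic acid for 30 min, room temperature, Hepes pH 7.0 with 0.01% Triton X-100. Hydroperoxide detected by ferrous iron/xylenol orange; 573/405 nm absorbance ratio gives reaction progress.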
ALDH1A1 inh: qHTS Assay for Inhibitors of Aldehyde Dehydrogenase 1 (ALDH1A1) | actives 7.3% (n = 220,000) | Aldehyde dehydrogenase 1A1 (Homo sapiens), P00352 | Potency, µM (top dose mostly 75.3 µM), for inactives: top-dose activity, negative = inhibition, most hits filed as inhibitors | Purified ALDH1A1, NADH fluorescence, propionaldehyde substrate;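 also: potency is read from the fitted curve at half-maximal effect; plate controls were no enzyme wells and a reference inhibitor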
Target sequence (P00352 whole entry, looked up): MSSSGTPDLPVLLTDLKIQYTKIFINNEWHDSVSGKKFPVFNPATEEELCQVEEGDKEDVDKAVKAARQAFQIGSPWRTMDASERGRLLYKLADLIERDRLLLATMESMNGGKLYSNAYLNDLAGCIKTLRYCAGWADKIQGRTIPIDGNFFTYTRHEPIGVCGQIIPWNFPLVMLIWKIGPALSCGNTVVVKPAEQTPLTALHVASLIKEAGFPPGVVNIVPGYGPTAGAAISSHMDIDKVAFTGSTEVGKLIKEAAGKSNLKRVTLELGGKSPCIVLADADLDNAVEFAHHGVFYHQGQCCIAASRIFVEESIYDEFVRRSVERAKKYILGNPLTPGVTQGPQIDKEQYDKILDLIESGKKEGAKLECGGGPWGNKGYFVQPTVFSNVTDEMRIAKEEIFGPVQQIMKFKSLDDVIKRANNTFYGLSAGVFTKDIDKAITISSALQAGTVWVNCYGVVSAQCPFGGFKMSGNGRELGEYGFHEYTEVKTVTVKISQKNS
* = called active by the depositor; ? = inconclusive; nt = no result shown; [ ] = dose if it differs, or a comment. Unless noted, calls follow the shape of the dose curve; as a rule, active = well fitted inhibition curve with a large enough effect (not every such curve was filed as active); inconclusive = small, poorly fitted or top-dose-only effect, or another doubt; inactive = no such curve, though single readings can be large or run the other way. Unless noted, % is scaled to controls: 0 for no effect and ±100 for the full control effect.

SMILES	Lamin A splicing	PNC assembly inh	HPGD block	12-hLO inh	ALDH1A1 inh
Cc1ccc2nc(SC(C)C(=O)Nc3cccc([N+](=O)[O-])c3)[nH]c2c1 (stereo unspecified)	?	-83.6*	?	-0.1%	-0.9%
O=[N+]([O-])c1cccc(/C=N/n2c(C3CCCCC3)n[nH]c2=S)c1	-2.4%	20.2	2.51µM*	-0.8%	-10.2%
CCN1CCCC1CN(Cc1cc2ccc(C)cc2[nH]c1=O)C(=S)Nc1ccc(OC)cc1OC (stereo unspecified)	-12.8%	-24.5	-16.3%	-11.9%	20µM*
CCCNC(=O)OC[C@@H]1O[C@H](CCO/N=C(\C)CCN2CCc3nc(CC)c(CC)cc3C2)C=C[C@@H]1Oc1ccc(OC)cc1	nt	nt	nt	nt	-7.4%[13.5 µM]
N#Cc1c(SCC(N)=O)nc2c(c1-c1ccncc1)CCCC2	11.1%[46 µM]	nt	nt	nt	-5.2%
COc1ccc(CNC(=O)c2ccc3c(c2)N(Cc2cccc(Cl)c2)C(=O)c2ccccc2S3)c(OC)c1	-12.2%[46 µM]	nt	nt	nt	nt
COC(=O)n1c(=O)oc2cc(S(=O)(=O)N3CCCCC3)ccc21	?	20.3	-10.7%	-4.3%	-0.7%
Cc1ccc(O)c(C(=O)c2cnn(C(=O)Cc3csc(C)n3)c2)c1	13.6%	8.3	-11.6%	-19.7%	1.12µM*
Cc1ccc(C(=O)N2CCCC2)cc1Br	9.9%	-4.1	20µM*	4.1%	11.6%
Cc1ccc(C2c3sc(=O)[nH]c3SC3C4CC(C5C(=O)N(C(C)C(=O)O)C(=O)C45)C23)cc1 (stereo unspecified)	-8.1%	-89.9*	-1.9%	-0.8%	?
CCOC(=O)C1=C(NC(=S)NC(=O)c2ccccc2)c2ccccc2CC1C(C)C (stereo unspecified)	?	-96.1*	-14.9%	-23.1%	15µM*
Cc1[nH]c(=O)[nH]c(=O)c1S(=O)(=O)Nc1ccc(Oc2ccccc2)cc1	-7.6%	?	-8.6%	-1.8%	-5.5%
Nc1ncnc2nc(-c3ccc(N4CCOCC4)nc3)cc(-c3cccc(Br)c3)c12	nt	nt	?	-3.0%	?
CCn1cc(C(=O)NCc2ccccc2Cl)cn1	?	?	31.6µM*	3.1%	6.8%
CCc1ccccc1NC(=O)C(=O)NCC(c1cccnc1)N1CCc2ccccc21 (stereo unspecified)	11.5%[46 µM]	nt	nt	nt	nt
CCc1ccc(NC(=O)CSc2nc3ccccc3c(=O)n2CCCN2CCC(C)CC2)cc1	nt	nt	nt	nt	-6.4%
O=C(Cn1sc2ccccc2c1=O)NC12CC3CC(CC(C3)C1)C2	1.7%	18.4	0.316µM*	7.94µM*	0.0708µM*
COc1cccc(N=Nc2c(=O)[nH]n3c(=O)c4c([nH]c23)CCC4)c1	8.8%	31.3	14.1µM*	-5.0%	-5.6%
CCCNCC1COc2ccccc2O1 (stereo unspecified)	-0.5%	10.8	-15.9%	1.0%	11.7%
Cc1ccccc1N1C(=O)CSC1=C(C#N)C#N	?	nt	nt	nt	3.55µM*
O=C(Nc1ccccc1O)c1csc2c1CCCC2	nt	nt	nt	nt	-4.0%
Cc1nc(-c2coc3c(O)c(O)ccc3c2=O)cs1	nt	nt	-21.7%	nt	-12.5%
COc1ccc2oc(=N)c(C(=O)Nc3ccccc3)cc2c1	13.0%	-83.4*	-11.8%	-0.7%	8.3%
O=S(=O)(c1ccc(Br)cc1)c1nc(-c2ccco2)oc1NCC1CCCO1 (stereo unspecified)	23.6%[1.84 µM]	nt	nt	nt	14.1µM*
O=C(COC(=O)c1c[nH]c(=O)[nH]c1=O)Nc1ccccc1F	-13.9%[46 µM]	nt	nt	nt	28.2µM*
SMILES	Lamin A splicing	PNC assembly inh	HPGD block	12-hLO inh	ALDH1A1 inh
COc1cc(C(=O)Nc2ccc(S(=O)(=O)N3CCCCC3C)cc2)cc(OC)c1OC (stereo unspecified)	?	?	-13.9%	-6.3%	?
O=C1CN(C(=O)COC(=O)COc2ccc3c(c2)CCC3)c2ccccc2N1	7.4%	-8.2	14.1µM*	-5.6%	?
O=C(c1cc(C(F)(F)F)cc(C(F)(F)F)c1)N1CCC2(CC1)CN(c1ccccc1)C2	nt	nt	-15.6%	-15.3%	-6.5%
COc1ccc(NC(=O)CCCn2c(=O)c3sccc3n(Cc3ccccc3)c2=O)cc1	-5.3%	-28.0	-1.7%	-2.0%	7.7%
COc1ccc(C(=O)N2CC3(CC(c4ccc(Cl)cc4)=NO3)C[C@H]2C(=O)NCC(N)=O)cc1 (stereo partly specified)	-2.4%	29.8	-1.8%	-9.5%	8.3%
Cc1ccccc1-c1n[nH]c(=S)n1/N=C/c1c(C)nn(-c2ccccc2)c1C	?	?	3.55µM*	0.9%	-4.0%
Cc1ccc(CNC(=O)CS(=O)Cc2nc(-c3cccs3)oc2C)cc1 (stereo unspecified)	-13.0%	-18.2	28.2µM*	-7.9%	?
CC(S)C(=O)NCC(=O)O (stereo unspecified)	?	nt	-7.2%	0.0%[0.00818 µM]	17.8µM*
Cc1nn(CC(=O)Nc2ccc(C(C)C)cc2)c(=O)c2c(C)n(-c3ccc(Cl)cc3)nc12	-0.5%[46 µM]	nt	nt	nt	nt
Cc1nc2ccccc2n1CCc1nc2c3ccccc3nc(SCc3ccccc3F)n2n1	-2.3%[46 µM]	nt	nt	nt	nt
CN(C)CCNc1ccc(-c2nn(C)c(=O)c3ccccc23)cc1[N+](=O)[O-]	-9.6%[46 µM]	nt	nt	nt	0.2%
O=C(CCn1c(=O)oc2ccccc21)NCc1ccc2c(c1)OCO2	-2.5%	17.7	-12.0%	-1.4%	15.8µM*
COc1ccc(S(=O)(=O)C(C#N)c2nc3ccccc3nc2N2CCC(C)CC2)cc1 (stereo unspecified)	-7.7%	-15.5	-16.0%	-10.8%	17.8µM*
COCC(=O)N1CCC2(CCN(Cc3nccs3)CC2)CC1	nt	nt	-6.6%	-1.1%	8.5%
Cc1cc(S(=O)(=O)N(Cc2ccc(C(C)(C)C)cc2)Cc2cccs2)ccc1-n1cnnn1	?	87.8	-19.9%	-2.6%	?
S=C1NC(c2ccccc2)=CC(c2ccccc2)N1 (stereo unspecified)	-24.6%[46 µM]	nt	nt	nt	0.891µM*
Cc1c(C(=O)N2CCOCC2)sc2ncnc(N3CCc4ccccc4C3)c12	?	4.0	-9.0%	-1.1%	0.1%
O=C(Cc1cccs1)N1CCCC(c2nc3c(nnn3Cc3cccc(Cl)c3)c(=O)[nH]2)C1 (stereo unspecified)	14.2%	-10.6	6.31µM*	-16.5%	-8.5%
Cc1ccc(-n2nc(C)c3c2OC(N)=C(C#N)C3c2ccoc2)cc1 (stereo unspecified)	-5.3%	-9.9	-27.8%	?	0.891µM*
O=C(c1ccco1)N1CCC2(CC1)CCN(C(c1ccccc1)c1ccccc1)CC2	nt	nt	-1.8%	1.4%	0.6%
CCN(CC)Cc1c(C(=O)N2CCc3ccccc3C2)nc2ccc(Cl)cn12	nt	nt	nt	nt	12.6µM*
CC(=O)NNc1ccc(C(F)(F)F)cc1[N+](=O)[O-]	-15.6%	193.0	-5.4%	-8.9%	6.9%
CC(C)OC(=O)CN1C(=O)S/C(=C/c2ccc(N3CCCCC3)o2)C1=O	9.5%	-4.3	-13.3%	-8.2%	7.08µM*
Cc1cc(C)c(C(=O)COc2cccnc2[N+](=O)[O-])cc1C	-5.5%	20.8	-19.4%	-4.3%	1.58µM*
Cc1ccccc1/C=C1\SC(=S)N(/N=C/c2cc([N+](=O)[O-])ccc2O)C1=O	nt	nt	nt	nt	0.398µM*
O=c1n(-c2ccccc2)c(=O)n2n1CC[C@H]1/C(=N\OCc3ccccc3)[C@H]3O[C@@H]3[C@@H](O)[C@@H]12	nt	nt	nt	nt	3.2%[13.5 µM]
O=C(NNc1cc(Cl)ccc1Cl)c1cccs1	nt	nt	nt	nt	1.89µM*
CCOC(=O)c1c(NC(=O)C2=C(C)NC(=S)NC2c2ccc(C)cc2)sc(C)c1C (stereo unspecified)	?	-22.1	?	?	?
CCC(=Cc1ccc(CC)cn1)CC	nt	nt	nt	nt	5.1%
O=C(O)C1CC(=O)N(c2ccc(OCc3ccccc3)cc2)C1 (stereo unspecified)	-3.0%	?	-17.9%	7.3%	1.5%
